# Sampled rows, rich in hits. Any-hit rate of the full collection: about 7.1%.
# IL1B secr inh = qHTS for Inhibitors of Inflammasome Signaling: IL-1-beta AlphaLISA Primary Screen; THP-1 LPS/ATP IL-1B secretion, AlphaLISA, 16 h; stronger effect = lower value; activity change, % at 57.5 µM; 360,000 compounds, 4.7% hits; AID 743279, 2014; in the data active means activity change below about -50%; inconclusive means mostly about -30% to -49%; further: on the % scale 0 is the no-effect control and ±100 the full control effect
#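 THP-1 cells pretreated 1 hr with compounds (up to 57.5 uM final), then stimulated with LPS (250 ng/mL final) plus ATP (1.25 mM final); secreted IL-1B measured by AlphaLISA after 16 hr, decreased signal indicating inhibition.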
# S2 tox = Viability Counterscreen for Primary qHTS for Inhibitors of ATXN expression. S2 cells (HEK-293 line with an ATXN2-luciferase reporter) viability, CellTiter-Fluor protease fluorescence, 24 h. Potency, µM (highest dose often 56.7 µM), most hits filed as cytotoxic. 400,000 compounds, 0.49% hits. AID 651635, 2014; further: potency means the concentration at half of the fitted maximal effect; nearly all actives have a fitted effect of over 40% in size
# SW480 rereplic = A quantitative high throughput screen for small molecules that induce DNA re-replication in SW480 colon adenocarcinoma cells; SW480 DNA re-replication, Hoechst DNA content imaging, 48 h; Potency, µM (highest dose often 46.1 µM), for inactives: at the highest dose re-replication activation, most hits filed as activators; 340,000 compounds, 1.8% hits; AID 624297, 2012; further: potency means the concentration at half of the fitted maximal effect; % of control where 0% means no effect; nearly all actives have a fitted effect of over 55% in size
#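 250 cells/well; 23 nL cpd via pin tool; 48 hr, 37 C, 5% CO2; Hoechst 40 min; imager read of total nuclear intensity, ex 405/em 500-530 nm.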
# ATXN2 expr inh = Primary qHTS for Inhibitors of ATXN expression; Potency, µM (highest dose often 57 µM), inactives show at the top dose activity change, negative = inhibition, actives largely listed as inhibitors; HEK-293 ATXN2-luciferase reporter, luminescence, 24 h; 360,000 compounds, 0.72% hits; further: potency means the concentration at half of the fitted maximal effect; on the % scale 0 is the no-effect control and ±100 the full control effect; nearly all actives have a fitted effect of over 55% in size
#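 ATXN2-luciferase reporter cells (luciferase flanked by upstream and downstream ATXN2 gene portions) were treated 24 h at 37 °C with compounds at up to 57 uM. SteadyGlo luminescence gave expression; GF-AFC fluorescence gave viability.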
# PINK1 expr mod = A Quantitative High throughput Screen to Identify Chemical Modulators of PINK1 Expression. PINK1 immunofluorescence, high-content cytometry, 24 h. Potency, µM (top dose mostly 76.6 µM), without a hit: at the highest dose activation (PINK1 increase), actives largely listed as activators. AID 624263, 2012. 410,000 compounds, 0.2% hits; active means well fitted activation curve with a large enough effect; inconclusive means small, poorly fitted or top-dose-only effect; cell line not stated here; further: potency means the concentration at half of the fitted maximal effect; % of control where 0% means no effect; nearly all actives have a fitted effect of over 65% in size
#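 Stable cell line, 250 cells/well, 12 h attachment; compounds pinned at 5 concentrations, 24 h; CCCP control. Fixed with nuclear dye, primary antibodies 12 h at 10 degrees C, secondary plus cell stain; laser-scanning cytometer read.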
# MCF10A rereplic = A quantitative high throughput screen for small molecules that induce DNA re-replication in MCF 10a normal breast cells | MCF 10A DNA re-replication, Hoechst nuclear intensity, 48 h | Potency, µM (series often up to 46.1 µM), for the others: top-dose activity, positive = re-replication, usual class: activators | 350,000 compounds, 2.9% hits | AID 624296, 2012; further: potency means the concentration at half of the fitted maximal effect; % of control where 0% means no effect; nearly all actives have a fitted effect of over 50% in size
# * marks the source's active call; other numbers are inactive results; i = inactive; ? = inconclusive; . = no result given; ! = a repeat was not active; [ ] = remark or other dose. Unless noted, the call rests on the fitted dose curve; in most records, active means well fitted curve in the direction sought with a large enough effect; inconclusive means small, poorly fitted or top-dose-only effect, or another doubt; inactive means no such curve, though single readings can be large; an effect the other way counts as inactive or inconclusive.
SMILES,IL1B secr inh,S2 tox,SW480 rereplic,ATXN2 expr inh,PINK1 expr mod,MCF10A rereplic
CC1CCc2c(sc(NC(=O)c3cc(-c4cccc(Cl)c4)on3)c2C(N)=O)C1 (centres undefined),.,i,.,-6%,4%,.
COc1cc(/C=C2\SC(=Nc3ccccc3OC)NC2=O)ccc1O,-60*,?,21µM*,0%,0%,8.2µM*
O=S(=O)(c1ccccc1Br)N1CCN(c2nc(-c3ccccc3)nc3ccccc23)CC1,.,.,.,.,-1%,.
FC(F)(F)c1cc(C(F)(F)F)c2ccc(N/N=C/c3ccccc3)nc2n1,-8,i,-2%,-3%,1%,0%
Cc1nn(-c2ccccc2)c(C)c1/C=N/NC(=O)CSc1nc2ccccc2c(=O)n1-c1ccc(Br)cc1,20,.,27%,?,8%,13µM*
CCC(C)OC(=O)/C(C#N)=C/c1ccc(-c2ccc(Br)cc2)o1 (centres undefined),.,i,.,9%,5%,.
C=CCNc1c(O)cc2c(O)c1C[C@@H](C)C[C@H](OC)[C@@H](O)[C@@H](C)C=C(C)[C@H](OC(N)=O)[C@@H](OC)C=CC=C(C)C(=O)N2,.,.,.,0.77µM*,.,.
COc1cc(NC(=O)CSCC(=O)N(C)C2CCCCC2)cc(OC)c1,1,i,-1%,-2%,-1%,3%
CC(C)(C)c1ccc(OCCNC(=S)Nc2ccccc2)cc1,-107*,i,?,-34%,?,29%
O=C(N/N=C/c1ccccc1)c1ccc(CN2C(=O)c3cccc4cccc2c34)cc1,17,i,?,-14%,0%,16µM*
CCN(CC)C(=O)[C@H]1C[C@H](CC(=O)NCc2cccc(C(F)(F)F)c2)C(=O)N2CCc3c([nH]c4cc(-c5ccco5)ccc34)[C@]12C,-58*,?,13%[9.22 µM],?,4%,?
CC(C)(C)c1ccc(C(=O)Nc2ccc(O)c3c(=O)cc(-c4cccc(Cl)c4)oc23)cc1,15,i,1%,8%,6%,0%
CN(C)C(CNc1ccc(C(F)(F)F)cc1[N+](=O)[O-])c1ccccc1 (centres undefined),-79*,i,-1%,-6%,?,?
Cc1ccc(OCC(O)CN2CCN(Cc3ccc4c(c3)OCO4)CC2)c(C)c1 (centres undefined),-60*!,i,?,-22%,2%,?
Cc1c(NC(=O)c2ccc3c(c2)C(=O)N(CC2CCCO2)C3=O)cccc1C(=O)O (centres undefined),12,i,4.1µM*,7%,2%,-1%
COc1ccc(Cl)cc1C(=O)Nc1ccc(NC(C)=O)cc1,-14,i,-27%,-3%,1%,-7%
COc1ccc(Br)cc1CN1CCN(C(=O)c2ccc(F)cc2)CC1,0,?,-62%,-18%,0%,-43%
Cc1ccc(-c2nc(CCNC(=O)c3ccco3)cs2)cc1,-2,i,-5%,-1%,-2%,17%
COc1cc(NC(=O)Cn2cc(S(=O)(=O)N3CCC(C)CC3)c3ccccc3c2=O)cc(OC)c1OC,.,?,.,-14%,1%,.
Cc1cc(NC(=O)C2CCN(S(=O)(=O)c3cccc4nsnc34)CC2)ccc1Br,.,i,.,-17%,8%,.
O=S(=O)(N/N=C1/CC(c2ccccc2)Oc2ccccc21)c1ccc(Br)cc1 (centres undefined),2,i,?,-2%,-2%[38.3 µM],10µM*
O=C1N=C(N2CCOCC2)S/C1=C/c1ccc(-c2ccc(F)cc2)o1,-23,i,?,-22%,2%,?
COc1ccc(-c2nc(CSc3nncn4c3cc3sccc34)c(C)o2)cc1OC,.,.,.,.,1%,.
CCC(=NCc1ccc(Cl)c(Cl)c1)c1nc(-c2ccco2)oc1O,-64*,i,-695%,-9%,11%,?
CCOC(=O)Cc1csc(NC(=O)Cn2c(=O)oc3ccccc32)n1,-84*,i,8%,3%,4%,5%
SMILES,IL1B secr inh,S2 tox,SW480 rereplic,ATXN2 expr inh,PINK1 expr mod,MCF10A rereplic
Cc1ccc(S(=O)(=O)c2nc(S(C)(=O)=O)sc2N2CCCCCC2)cc1,-54*,i,-7%,-1%,-1%,4%
CCn1cc(S(=O)(=O)c2ccc(C)cc2)c(=O)c2cc(F)c(N3CCCCCC3)cc21,.,.,.,.,1%,.
Nc1ccccc1-c1ccc([N+](=O)[O-])cc1,-1,i,?,-11%,3%,23µM*
COc1ccccc1NC(=O)c1cnc(SCC(=O)N2CCCc3ccccc32)n(C)c1=O,.,.,.,.,0%,.
COc1ccccc1-c1nnc(Nc2nc3c(OC)cccc3s2)o1,81,?,2.3µM*,-24%,?,?
CC(C)(C)c1ccccc1OCCOCCN1CCCCCC1,-62*,i,?,-17%,-1%,15%
C/C(=N\Nc1nc2ccccc2[nH]1)c1ccc2c(c1)OCO2,-83*,i,21µM*,?,-3%,?
CCOC(=O)[C@H]1[C@H]2COc3ccc(Br)cc3[C@@H]2N2C(=O)CN(Cc3ccc(Cl)cc3)C(=O)[C@@]12C,-11,i,-1%,11%,3%,?
CCOc1ccc(/C(O)=C2\C(=O)C(=O)N(c3ccccn3)C2c2ccccc2F)c(C)c1 (centres undefined),1,i,.,.,2%,.
COc1ccc(C(=O)NCC2Cc3cccc(-c4ccc(S(C)(=O)=O)cc4)c3O2)c(OC)n1 (centres undefined),.,i,.,.,0%,.
Cc1cccc(N2CCN(C(=O)C3CCN(c4ncnc5c4nc4n5CCCCC4)CC3)CC2)c1C,-15,?,-2%,.,5%,?
C[C@@H]1C=CC(=O)O[C@@H]1c1ccc(Cl)cc1,-108*,?,1%,?,15%,?
COc1ccc2ccccc2c1CN1CCc2nnc(CNC(=O)c3cccc(F)c3)n2CC1,.,i,.,.,1%,.
CCn1c(=S)sc2c(=O)n(CC(=O)Nc3ccccc3C(F)(F)F)c(C)nc21,-4,32µM*,-8%,.,7%,-8%
CC(=O)N1CCN(c2ccc(O)cc2)CC1,.,i,.,-17%,.,.
CC(C)c1c(C(=O)N/N=C/c2cccc(OCc3ccccc3)c2)nnn1-c1nonc1N,-84*,i,-17%,-33%,13%,16µM*
COc1ccc2nc(C)cc(Nc3ccccc3OC)c2c1,27,i,.,.,5%,.
N=c1c2c(ncn1Cc1ccco1)Oc1cc(O)ccc1C2c1ccccc1 (centres undefined),-62*,i,?,-32%,2%,18%
COc1cccc(C(=O)Oc2cc3c4c(c2)C(C)=CC(C)(C)N4C(=O)C3=O)c1,29,?,4.1µM*,-7%,.,?

# Screens (PubChem BioAssay)
